PubChem BioAssay AID697 (Columbia University Molecular Screening Center, 2007)
About 100 (0.1%) of roughly 96,000 compounds were called active. The sample holds actives, similar compounds and a random draw of the others, so the mix is not that of the screen.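 Rule for the calls: active = activation at 2 µM above a set limit, the mean plus 5 SD (cut at about 37% in these data); inactive = the rest.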

Biological target: Tyrosine-protein phosphatase non-receptor type 22 (Homo sapiens) (UniProt Q9Y2R2)
Sequence (Q9Y2R2 whole entry, looked up): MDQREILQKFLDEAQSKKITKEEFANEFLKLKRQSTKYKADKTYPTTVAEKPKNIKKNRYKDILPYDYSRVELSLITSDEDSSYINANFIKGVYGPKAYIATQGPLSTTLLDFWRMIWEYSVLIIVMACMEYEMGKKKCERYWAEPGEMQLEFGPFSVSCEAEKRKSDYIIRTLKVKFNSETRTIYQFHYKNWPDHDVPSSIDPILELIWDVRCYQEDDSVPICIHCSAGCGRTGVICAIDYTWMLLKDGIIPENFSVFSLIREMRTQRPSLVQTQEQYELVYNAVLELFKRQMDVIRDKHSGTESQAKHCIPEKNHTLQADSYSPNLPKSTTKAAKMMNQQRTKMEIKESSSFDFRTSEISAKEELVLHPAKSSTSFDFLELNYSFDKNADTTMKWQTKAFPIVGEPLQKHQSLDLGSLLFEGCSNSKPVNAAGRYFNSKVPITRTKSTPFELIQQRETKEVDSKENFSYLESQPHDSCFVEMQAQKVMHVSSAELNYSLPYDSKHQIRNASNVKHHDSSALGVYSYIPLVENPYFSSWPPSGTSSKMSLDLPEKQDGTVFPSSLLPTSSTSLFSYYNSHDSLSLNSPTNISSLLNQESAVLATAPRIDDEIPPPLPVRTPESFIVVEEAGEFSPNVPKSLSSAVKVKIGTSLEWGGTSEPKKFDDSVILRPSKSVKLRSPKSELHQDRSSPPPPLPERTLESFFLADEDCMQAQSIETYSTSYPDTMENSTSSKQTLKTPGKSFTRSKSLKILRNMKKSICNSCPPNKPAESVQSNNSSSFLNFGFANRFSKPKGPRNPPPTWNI
Test: LYP phosphatase activators, primary screen, biochemical, DiFMUP fluorescence, 2 µM (AID 697)
Conditions: recombinant LYP, at 2 µM, active compounds read high, 0 = plate median, 100 = signal doubled

activation, inactive:
CCC(C)NC(=O)c1cc(Cl)ccc1OC (stereo not given) 7%
CCOC(=O)N1CCC(N(CCOC)C(=O)Nc2ccc(C)c(C)c2)CC1 -11.9%
CCn1c(-c2ccoc2C)n[nH]c1=S 7.5%
Cc1cc(C)c(S(=O)(=O)N2C=CC(C(F)(F)F)=NCC2)c(C)c1 16.2%
COc1ccc(OC(C)C(=O)Nc2cccnc2)cc1 (stereo not given) 6.9%
COC(=O)C(C)Oc1ccc2c(-c3cccc([N+](=O)[O-])c3)cc(=O)oc2c1 (stereo not given) 0.1%
O=C(O)CSCc1ccc(C(=O)O)o1 -1.8%
Cc1ccc(C(=O)Nc2ccccc2C(=O)NC2CCCCC2)cc1S(=O)(=O)N1CCOCC1 -0.7%
COc1cc(C)c(C(C)C)cc1S(=O)(=O)n1ccnc1 9.7%
CCOc1c2ccc(C(=O)NCc3ccc(OC(F)(F)F)cc3)cc2nn1C 10%
O=C(/C=C/c1cccs1)c1cc(Cl)ccc1OC(=O)N1CCOCC1 2.4%
COc1ccc(N(CC(=O)NC2CCCCC2)C(=O)CNC(=O)c2ccco2)c(OC)c1 9.4%
COc1cc(/C=C(\C#N)c2nc3c(s2)CC(C)CC3)ccc1O (stereo not given) -3.9%
CCN(CC)CCNc1ccc(Cl)cc1[N+](=O)[O-] 14%
O=C(NC1CCCCC1)c1ccc(CNc2c(N3CCOCC3)c(=O)c2=O)cc1 10.2%
CCOc1ccc(-c2nc(C)sc2CC(=O)O)cc1 14.3%
COC(=O)CSc1nc(C)c2ccc(OC)cc2n1 -3.9%
CC(C)C(=O)NC(NC(=S)NC1CCS(=O)(=O)C1)C(Cl)(Cl)Cl (stereo not given) -11.6%
O=C(COc1ccc2c(C(F)(F)F)cc(=O)oc2c1)Nc1ccc2c(c1)OCCO2 -12.8%
N/C(=N\OC(=O)c1cc(-c2ccccc2)nc2ccccc12)c1ccncc1 -7.1%
COC(=O)C1=C(C(=O)OC)C2(OC1c1ccc(Br)cc1)C(=O)c1ccccc1C2=O (stereo not given) -2.6%
CCSc1nnc(-c2cc3c(s2)-c2ccccc2CC3)o1 -3.7%
O=C(COC(=O)c1ccccc1SCC(=O)NC1CCCCC1)NC1CCCCC1 -5.6%
CN(C(=O)CC(NC(=O)c1ccccc1)(c1ccccc1)c1ccccc1)c1ccccc1 -4.3%
CCOc1c(Br)cc(/C=C2\C(=O)N(CCC#N)N=C2C)cc1OC -0.1%
O=C(CCN1C(=O)c2ccccc2C1=O)Nc1cccc(F)c1 7.2%
Cc1ccc(S(=O)(=O)N2CCC(C(=O)NCC3CCCO3)CC2)cc1 (stereo not given) 0.4%
CC1(C)CCc2nc(SCc3ccccc3)c(C#N)cc2C1 7.1%
COc1cccc2cc(C(=O)N3CCN(C(=O)c4ccccc4)CC3)c(=O)oc12 17.4%
CCOC(=O)CNC(=O)CSc1nc2cccnc2n1CC -4.9%
FC(F)(F)c1cnc(Oc2ccccc2-c2nnc(-c3ccc(Cl)cc3)o2)c(Cl)c1 4.7%
COc1cccc(N(CC(=O)NCCSc2ccccn2)S(C)(=O)=O)c1 -4.5%
OC(COc1ccc2ccccc2c1)Cn1cncn1 (stereo not given) -5.7%
O=C(c1ccccc1)c1cc(-c2ccccn2)c(N2CCOCC2)s1 6.1%
COCc1cc(C)nc2sc3c(=O)n(-c4cccc5ccccc45)nnc3c12 -7.5%
O=C(CN1C(=O)NC(Cc2ccccc2)(Cc2ccccc2)C1=O)NCC1CCCCC1 0.3%
CC(C)CNC(=O)CC(c1ccccc1)c1c(O)ccc2ccccc12 (stereo not given) -3.2%
O=C(CSCc1ccc([N+](=O)[O-])cc1)Nc1cccc(C(=O)Nc2ccccc2C(=O)O)c1 1.6%
COc1cccc(CNCCc2c[nH]c3ccccc23)c1OCc1ccccc1F 10.4%
Cc1onc(-c2ccccc2Cl)c1C(=O)OCC(=O)c1ccccc1 13.5%
CC(C)(C)NC(=O)Cn1c(SCC(=O)Nc2nccs2)nc2ccccc21 8%
CCn1nccc1C(=O)Nc1ccc(S(=O)(=O)NC23CC4CC(CC(C4)C2)C3)cc1 4.2%
Cc1sc(NC(=O)C2C3CCC(O3)C2C(=O)O)c(C(=O)OC(C)C)c1-c1ccc(Cl)cc1 (stereo not given) -4.2%
CCn1c(O)c2ccc(C(=O)N=NC(=O)c3cccnc3)cc2c1O 0.7%
O=C(CCN1CCc2ccccc2C(O)(c2ccccc2)C1)c1ccc2c(c1)OCCO2 (stereo not given) -5.7%
Cc1ccccc1-n1c(C)cc(/C=C2\NC(=O)NC2=O)c1C 12.1%
c1ccc(-c2nc(NCc3ccco3)c3ccccc3n2)cc1 8%
COc1cc(N2CCCC2)c(OC)cc1/C=C(/C#N)c1cccc(Br)c1 -2.3%
CCn1c(/C=C/c2ccc([N+](=O)[O-])o2)nc2ccccc2c1=O -10.9%
N#Cc1ccc(Oc2cc(C(F)(F)F)nc(-c3ccccn3)n2)cc1 -2.8%
COc1ccc(N(CC(=O)N/N=C/c2cccc3c2OCCO3)S(=O)(=O)c2ccc(NC(C)=O)cc2)cc1 7.5%
Cn1c(CO)cnc1SCc1ccccc1 5.8%
Cc1ccn(C(CC(=O)c2ccc(Br)cc2)C(=O)O)n1 (stereo not given) -7.9%
COC(=O)CSc1nc2c(c(C3CC=CCC3)c1C#N)CCC2 (stereo not given) -5.9%
COC(=O)C1(O)CC(C(C)C)=NN1C(=O)c1ccc(Cl)cc1 (stereo not given) -5.9%
O=C(Nc1cc2ccccc2oc1=O)C1CCCCC1 -7.9%
CCOC(=O)C1CSC(CC(=O)Nc2ccc(OCC)cc2)C(=O)N1 (stereo not given) 4.7%
Cc1cc(C)n2nc(C(=O)NC(C)(C)C)nc2n1 3.4%
O=C(COc1ccc(S(=O)(=O)NCc2ccccc2)cc1)N1CCOCC1 2.4%
Cc1noc(NS(=O)(=O)c2ccc(N/C=C/C(=O)c3ccccc3)cc2)c1C 1.5%
